Laboratory results published in PubChem BioAssay (NCI).
This is part of a sample that, as a whole, favours compounds with a hit. Of some 83,000 tested, about 20% had one in any assay.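 Plates (96-well) were seeded with cells, treated with compound at one concentration, and incubated for 48 hours before percent growth was determined.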 Values without a mark were called inactive. Activity calls are given as the source filed them. The calls were made as follows: active = growth percent below 10; inactive = the rest.

Key:
Assay in all cases: NCI-60 one-dose screen, 48 h (100 = growth as untreated, 0 = no growth, -100 = all killed)
Conditions in all cases: 10 µM unless noted
[1] = system: HCT-15 colon
[2] = system: HT29 colon
[3] = system: SNB-75 CNS
[4] = system: SNB-19 CNS
[5] = system: U251 CNS
[6] = system: PC-3 prostate
[7] = system: UACC-62 melanoma
[8] = system: LOX IMVI melanoma
[9] = system: SK-MEL-28 melanoma

SMILES	growth [1]	growth [2]	growth [3]	growth [4]	growth [5]	growth [6]	growth [7]	growth [8]	growth [9]
Cc1cc(N2CCSCC2)nc(NC2CCCC(Nc3ccnc4cc(Cl)ccc34)C2)n1 (stereo not drawn)	-67.8% (active)	-58.7% (active)	-60.1% (active)	1.4% (active)	-65.7% (active)	-45.7% (active)	-87.8% (active)	-84.8% (active)	-79.9% (active)
O=C1c2cc3c(cc2-c2c1c1ccc(F)cc1c(=O)n2C[C@H](O)[C@H](O)[C@H](O)CO)OCO3	0.724% (active)	-4.15% (active)	-36.9% (active)	2.14% (active)	-22.4% (active)	6.99% (active)	-70.4% (active)	-33.5% (active)	–
C=C1C(=O)O[C@H]2[C@H]1CC/C(COC(=O)c1cc3cc(OC)ccc3[nH]1)=C\CC[C@@]1(C)O[C@@H]21	-43.5% (active)	-83.4% (active)	-68.5% (active)	-64.3% (active)	-97.7% (active)	-71.5% (active)	-90.6% (active)	-91% (active)	–
CC1=CC(=NN=c2cc(C)n([O-])c(C)c2)C=C(C)[N+]1=O	94.4%	74.6%	64.7%	103%	91.2%	91.9%	80.3%	41.7%	80.8%
CCCCCCCCCCCCC[N+](C)(C)Cc1ccccc1	64.7%	-62.7% (active)	-52.9% (active)	-60.7% (active)	7.89% (active)	-23.7% (active)	-83.9% (active)	-88.3% (active)	-57% (active)
O=C1c2ccccc2OC=C(c2ccccc2)N1CCCCNc1ccc(S(=O)(=O)Nc2ncccn2)cc1	96.1%	100%	80%	101%	91.1%	76.4%	86.8%	92.7%	108%
Cc1cc(N2CCOCC2)nc(N[C@@H]2CCC[C@H](Nc3ccnc4cc(Cl)ccc34)C2)n1	-43.5% (active)	-52.9% (active)	-37.3% (active)	34.8%	-57.3% (active)	9.75% (active)	-79.7% (active)	-77.3% (active)	–
CCCCn1c(-c2ccc(C(=O)O/N=C(\N)c3ccc4ccccc4c3)cc2)nc(-c2ccccc2)c1-c1ccccc1	52.1%	74.3%	23.3%	70.3%	73%	64.8%	76.2%	3.13% (active)	88.5%
CCOC(=O)c1c(C)oc2ncnc(N3CCN(C(=S)Nc4ccccc4)CC3)c12	90.6%	102%	80.5%	96.5%	89.7%	91.8%	87.2%	90.7%	107%
CNc1ccc(-c2cc(=O)oc3ccc(Cl)cc23)cc1	14.9%	-2.77% (active)	40.9%	22.7%	8.91% (active)	12.8%	31.7%	24.1%	58.5%
Nc1ccc(S(=O)(=O)O)c2ccc(N=Nc3ccc(N=Nc4ccc(S(=O)(=O)O)cc4)c4ccccc34)c(O)c12	115%	103%	76.5%	95.9%	111%	91.6%	91.3%	98.1%	109%
CC(C)(C)CC(C)(C)c1ccc(OCCOCC[N+](C)(C)Cc2ccccc2)cc1	95.2%	-50.5% (active)	-26% (active)	-89% (active)	-88.5% (active)	-13.9% (active)	-98.5% (active)	-29.4% (active)	-67% (active)
Cn1ccnc1C(=O)/C=C/c1ccc(CC(=O)Nc2ccccc2)cc1	6.26% (active)	5.1% (active)	11.3%	10.3%	7.03% (active)	25.7%	26.7%	8.77% (active)	55%
CC[C@H]1OC(=O)[C@H](C)[C@@H](O[C@H]2C[C@@](C)(OC)[C@@H](O)[C@H](C)O2)[C@H](C)[C@@H](O[C@@H]2O[C@H](C)C[C@H](N(C)C)[C@H]2O)[C@](C)(O)C[C@H](C)CN(C)[C@H](C)[C@@H](O)[C@]1(C)O	97.1%	102%	80.8%	93.4%	94.8%	91%	98.3%	87%	114%
O=C1Nc2c(ccc(Cl)c2Cl)/C1=C\c1cc(C(F)(F)F)cc(C(F)(F)F)c1	-80.8% (active)	-26.5% (active)	13.7%	21.7%	-54.2% (active)	0.08% (active)	-3.92% (active)	-90.1% (active)	-21% (active)
CCN1CCN(c2nc(NCCNc3ccnc4cc(Cl)ccc34)c3ccccc3n2)CC1	7.08% (active)	-14.1% (active)	44.7%	14.4%	-16.7% (active)	24.7%	-87.9% (active)	-62.9% (active)	-60.1% (active)
C#CC(F)(F)[C@]1(O)CC[C@H]2[C@@H]3CCC4=CC(=O)CCC4=C3[C@@H](c3ccc(C(C)=O)cc3)C[C@@]21C	89.6%	1.5% (active)	73.7%	95.6%	75.5%	37%	80.2%	48.9%	107%
CCc1nnc(CNc2ccc(Cl)cc2)o1	100%	95.1%	82.7%	106%	98.2%	95.1%	93.7%	91.2%	100%
Clc1ccc2c(NCCCCNc3nc(N4CCCCC4)nc4ccccc34)ccnc2c1	-38.2% (active)	-14.2% (active)	-59.5% (active)	18.6%	-32.9% (active)	25.6%	-86.9% (active)	-73.8% (active)	-71.1% (active)
Nc1nc2ncc(CCNc3ccc(C(=O)O)cc3)nc2c(=O)[nH]1	102%	97.5%	110%	111%	109%	92.4%	111%	102%	118%
COc1cc(/C=C/c2cc(/C=C/c3ccc(O)c(OC)c3)n(-c3c(Cl)cccc3Cl)c(=O)n2)ccc1O	10.3%	-30.4% (active)	49.4%	34.1%	8.54% (active)	34.9%	38.2%	2.83% (active)	17.6%
O=C(Oc1cccnc1)c1ccsc1Nc1ccnc(C(F)(F)F)c1	45.9%	4.26% (active)	80.5%	97.7%	92.5%	83.8%	91.5%	21.9%	89.3%
CCOC(=O)c1cc(C(=O)c2ccc(O)c(O)c2)n2ccc(-c3ccn4c(C(=O)c5ccc(O)c(O)c5)cc(C(=O)OCC)c4c3)cc12	88%	96%	87.3%	93.9%	97%	89.1%	97.9%	89%	113%
O=C(/C=C/c1cc(CN2CCOCC2)c(O)c2ncccc12)c1cc(CN2CCOCC2)c(O)c2ncccc12	16.2%	16.8%	32.2%	20.7%	3.35% (active)	23.7%	10.1%	19.3%	37%
N#CN1CCC[C@H]1C(=O)N1CCc2c(-c3[nH]nc4ncccc34)cccc21	7.65% (active)	-53.9% (active)	-16% (active)	17.1%	-27.6% (active)	21.6%	7.64% (active)	4.55% (active)	24.6%
CCN1CCC2(CC1)NC(=O)c1c(c3ccc(Cl)c(Cl)c3n1C)C2C#N (stereo not drawn)	14.3%	7.28% (active)	51.2%	84.9%	57%	47.1%	-83.2% (active)	30.6%	-100% (active)
CCC([N+](=O)[O-])S(=O)(=O)c1ccc(C)cc1 (stereo not drawn)	105%	101%	85.1%	94.4%	100%	101%	101%	98.2%	112%
N#CN1CC[C@H](C(=O)Nc2cc3cc(C(N)=O)ccc3cn2)C1	3.81% (active)	-31.2% (active)	-28.4% (active)	7.87% (active)	-2.5% (active)	2.76% (active)	-34.5% (active)	4.7% (active)	-9.92% (active)
COc1cc2c(cc1-c1c(C)noc1C)ncc1nc(C3CCOCC3)n([C@H](C)COC(F)F)c12	22.8%	24.5%	29.9%	47.6%	51.8%	34.3%	17.8%	12.6%	55.8%
